Compounds without any hit were thinned out: in the full panel of roughly 83,000, 20% have a hit.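 Activity criterion: percent growth below 10, measured after cells in 96-well plates were exposed to a single compound concentration for 48 hours.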 Values without a mark were called inactive. The source made the active and inactive calls.
Columns and labels:
Assay in all cases: NCI-60 one-dose screen, 48 h (100 = growth as untreated, 0 = no growth, -100 = all killed)
Details in all cases: 10 µM unless noted
[1] = test system: HCT-15 colon
[2] = test system: HT29 colon
[3] = test system: SNB-75 CNS
[4] = test system: SNB-19 CNS
[5] = test system: PC-3 prostate
[6] = test system: SK-MEL-5 melanoma
[7] = test system: UACC-62 melanoma
[8] = test system: LOX IMVI melanoma
[9] = test system: SK-MEL-28 melanoma
[10] = test system: SK-MEL-2 melanoma
[11] = test system: EKVX NSCLC
[12] = test system: SN12C renal
[13] = test system: UO-31 renal
[14] = test system: TK-10 renal
[15] = test system: ACHN renal
[16] = test system: CAKI-1 renal
[17] = test system: A498 renal
[18] = test system: CCRF-CEM leukemia
[19] = test system: MOLT-4 leukemia
[20] = test system: U251 CNS

| SMILES | growth [1] | growth [2] | growth [3] | growth [4] | growth [5] | growth [6] | growth [7] | growth [8] | growth [9] | growth [10] | growth [11] | growth [12] | growth [13] | growth [14] | growth [15] | growth [16] | growth [17] | growth [18] | growth [19] | growth [20] |
| --- | --- | --- | --- | --- | --- | --- | --- | --- | --- | --- | --- | --- | --- | --- | --- | --- | --- | --- | --- | --- |
| CN(C)CCNC(=O)n1cc(-c2ccncc2)c(-c2cc(O)cc(Cl)c2)n1 | 77.1% | 88.5% | 103% | 106% | 112% | 77.3% | 36.4% | 76.3% | 35.2% | 96.3% | 107% | 91.9% | 104% | 92.6% | 80.6% | 109% | 82.2% | 88% | 86.4% | – |
| CCN(C(=O)CCl)C(C)(C)C(SSSC(c1ccc(Cl)cc1)C(C)(C)N(CC)C(=O)CCl)c1ccc(Cl)cc1 (stereo not given) | 56.3% | 18% | 84.3% | 117% | 63.3% | 73.5% | -2.54% (active) | 66.6% | -24.6% (active) | 78.5% | – | 88.3% | 66.9% | 101% | 78.2% | 29.1% | 98.8% | – | 36.9% | – |
| CCCCCc1c(C)[nH]c(/C=C2\N=C(c3ccc[nH]3)C=C2Oc2ccc(OC)cc2)c1C | -93.8% [100 µM] (active) | -64% [100 µM] (active) | -91.6% [100 µM] (active) | -83.1% [100 µM] (active) | -25.7% [100 µM] (active) | -73.6% [100 µM] (active) | -93.5% [100 µM] (active) | -71.9% [100 µM] (active) | -86.9% [100 µM] (active) | -74.4% [100 µM] (active) | – | -88.6% [100 µM] (active) | -75.7% [100 µM] (active) | -60.2% [100 µM] (active) | -59.8% [100 µM] (active) | -73.9% [100 µM] (active) | -89.3% [100 µM] (active) | – | -34% [100 µM] (active) | – |
| Cc1ccccc1C1CC(=O)c2ccccc2C1C (stereo not given) | 96.9% | 100% | 85% | 94.5% | 99.4% | 105% | 87.4% | 100% | 107% | 120% | 101% | 99.1% | 82.1% | 105% | 108% | 106% | 88.5% | 95.2% | 93.5% | – |
| CC(C)CCC(=O)[C@@H](C)[C@H]1[C@@H](OC2OCC(O)C(O)C2NS(C)(=O)=O)C[C@H]2[C@@H]3CC=C4C[C@@H](O)CC[C@]4(C)[C@H]3CC[C@]12C (stereo not given in full) | 14% | 19.6% | 22.2% | 32.1% | 4.46% (active) | 7.33% (active) | -22% (active) | 21.9% | -36.1% (active) | -36.9% (active) | 27.7% | 75.2% | -16.1% (active) | 26.1% | 42.1% | 24.1% | -58.4% (active) | -8.84% (active) | -0.0897% (active) | – |
| COc1cc2c(cc1OC)-c1cc(OC)c(OC)cc1C(CN(C)C)C2 (stereo not given) | 78.2% [100 µM] | 78.4% [100 µM] | -56.2% [100 µM] (active) | 7.08% [100 µM] (active) | 56.3% [100 µM] | 73.4% [100 µM] | 20.4% [100 µM] | 71.1% [100 µM] | 41.4% [100 µM] | 29% [100 µM] | – | 43.7% [100 µM] | 68.1% [100 µM] | 65.7% [100 µM] | 44.6% [100 µM] | 11.6% [100 µM] | 52.6% [100 µM] | – | 103% [100 µM] | – |
| COc1ccc(C(=O)N2N=C(c3ccc(F)cc3)CC2c2cn(-c3ccccc3)nc2-c2ccccc2)cc1 (stereo not given) | 55.9% | 37.6% | 72.5% | 80% | 71.6% | 90.7% | 61% | 41.8% | 71.9% | 75.1% | 70.9% | 63% | 68.1% | 80.2% | 86.5% | 63.2% | 93.2% | 57.1% | 42.2% | – |
| O=C(/C=C/c1ccccc1)c1c[nH]c2ccccc2c1=O | 4.67% (active) | 8.44% (active) | -15.6% (active) | 16.3% | 26.7% | 43.4% | 29.2% | -32.6% (active) | 66.4% | – | 36.3% | 8.29% (active) | 4.93% (active) | 22.5% | 11.6% | 4.66% (active) | -6.19% (active) | -12.2% (active) | 9.81% (active) | – |
| Clc1ccc(-c2cnc3c(-c4ccnc(N5CCNCC5)c4)cnn3c2)cc1 | -22.9% (active) | -7.81% (active) | -68.6% (active) | 3.09% (active) | 15.2% | 73.8% | -66.8% (active) | -80.9% (active) | -82.8% (active) | -57.4% (active) | 80.8% | 10.9% | -42.6% (active) | 1.85% (active) | -0.355% (active) | -19.2% (active) | 92.2% | 0.88% (active) | -5.54% (active) | – |
| CC(C)C/C=C/C=C/C(=O)N[C@@H](CC(N)=O)C(=O)N[C@@H]1C(=O)N[C@H](c2ccc(O)cc2)C(=O)N[C@H](CCCN)C(=O)N[C@H]([C@@H](C)O)C(=O)N[C@H](c2ccc(O)cc2)C(=O)N[C@H](c2ccc(O)cc2)C(=O)N[C@H]([C@H](C)O)C(=O)N[C@H](Cc2ccccc2)C(=O)N[C@H](CCCN)C(=O)N[C@H](c2ccc(O[C@H]3O[C@@H](CO)[C@@H](O)[C@@H](O)[C@H]3O[C@@H]3O[C@H](CO)[C@H](O)[C@H](O)[C@@H]3O)cc2)C(=O)N[C@H]([C@H](C)O)C(=O)N[C@H](c2ccc(O)cc2)C(=O)NCC(=O)N[C@H](CC(C)C)C(=O)N[C@H](C)C(=O)N[C@H](c2ccc(O)c(Cl)c2)C(=O)O[C@@H]1C(N)=O | 70% | 24.2% | 81.9% | 21% | 83.3% | 26.2% | -4.24% (active) | 36.8% | 22.8% | 88.2% | 92.7% | 94.5% | 118% | 74.5% | 111% | 97.1% | 199% | – | 38.8% | – |
| Cc1nn(-c2ccccc2)c2nc3c(nc12)C1=NCCN1C(c1ccc(Cl)cc1)N3 (stereo not given) | 66.4% | 19% | 62.1% | 109% | 55.1% | 65.6% | 84.8% | 79.1% | 73.3% | 79.5% | – | 89.5% | 59.2% | 94.4% | 87.3% | 82.6% | 85.6% | – | 47.3% | – |
| CCN(CC)CCNC(=O)n1cc(-c2ccncc2)c(-c2ccc(Cl)c(OC)c2)n1 | 96.1% | 59.4% | 64.7% | 93% | 88.2% | 94.1% | 72.5% | 92.3% | 90.2% | 96.1% | 61.8% | 90.7% | 69.2% | 26.9% | 77.6% | 99.7% | 95.5% | 98.3% | 82% | – |
| COc1cc(C2CC(c3ccc(C)cc3)=NN2C=O)ccc1Oc1nc2c(c(=O)n(C)c(=O)n2C)n1C (stereo not given) | 94.3% | – | 93% | 67.2% | 74.3% | 58.1% | 94.5% | 60.6% | 106% | 121% | 80.1% | 52.4% | 63.1% | 113% | 88.1% | 79.2% | 76.9% | 83.8% | 67.2% | 92.7% |
| CCCCSc1ncnc2c1ncn2C1CCCCO1 (stereo not given) | 102% | 109% | 104% | 103% | 99.5% | 104% | 99.6% | 101% | 119% | 104% | 115% | 103% | 91.2% | 109% | 110% | 110% | 94.6% | 99.6% | 96.9% | – |
| Cc1cccc(N=NC(=S)NNc2cccc(C)c2)c1 | 108% | 97.9% | 88.7% | 106% | 102% | 108% | 101% | 105% | 125% | 111% | 98.3% | 102% | 81.6% | 136% | 92.1% | 94.5% | 87.3% | 86.6% | 98.4% | – |

Reference: PubChem BioAssay (NCI)
